Among the data in PubChem BioAssay (EPA / NIEHS) are outcome and AC50 values, retold here.

In assay [1] the test system is guinea pig Muscarinic, Peripheral (Mperiperal) Receptor, Non-selective Binding, gene 100379235. In words: NVS_GPCR_gMPeripheral_NonSelective: NovaScreen (NVS) G Protein-Coupled Receptor Assay for guinea pig Muscarinic, Peripheral (Mperiperal) Receptor, Non-selective Binding (AID 2283250). Put shortly: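 Screened in duplicate at 25 uM, hits retested in concentration series to 50 uM max, using bladder membrane radioligand displacement from guinea pig. Filtration and scintillation counting 1 h post-dose, fitted relative to DMSO.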

Assay [2] deals with guinea pig Opioid, Kappa 1 Receptor (OpiateK), OPRK1 (gene 100135587) (UniProt P41144). In words: NVS_GPCR_gOpiateK: NovaScreen (NVS) G Protein-Coupled Receptor Assay for guinea pig Opioid, Kappa 1 Receptor (OpiateK) (AID 2283252).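 Also: active means reduced radioligand binding relative to DMSO.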 The gist of the method: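 Cell-free tissue prep: guinea pig cerebellar membranes, radioligand displacement, 2 h incubation. Readout: filtration plus scintillation counting. Primary single-point 25 uM duplicate; actives retested in concentration series; DMSO negative control.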

For assay [3], the system named is guinea pig Leukotriene B4 Receptor (LTB4), gene 100379538. In words: NVS_GPCR_gLTB4: NovaScreen (NVS) G Protein-Coupled Receptor Assay for guinea pig Leukotriene B4 Receptor (LTB4) (AID 2283247). The gist of the method: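 Membranes from guinea pig spleen incubated 2 h with radioligand and compound; bound counts measured by filtration and scintillation. Screened first at 25 uM in duplicate, then actives titrated to a 50 uM top concentration relative to DMSO.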

The target in assay [4] is Adenosine receptor A1 (Bos taurus) (UniProt P28190). As to the kind of experiment: NVS_GPCR_bAdoR_NonSelective: NovaScreen (NVS) G Protein-Coupled Receptor Assay for bovine Adenosine Receptor (AdoR), Non-selective Binding (AID 2283244). The gist of the method: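 Cell-free binding with membranes from bovine striatum: radioligand displaced by test chemical, read after 1 h by filtration and scintillation. Single-point 25 uM duplicate primary, 50 uM top concentration in follow-up curves, DMSO baseline.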

Assay [5] concerns the target guinea pig Leukotriene D4 Receptor (LTD4), CYSLTR1 (gene 100135514) (UniProt Q2NNR5). In words: NVS_GPCR_gLTD4: NovaScreen (NVS) G Protein-Coupled Receptor Assay for guinea pig Leukotriene D4 Receptor (LTD4) (AID 2283248). The gist of the method:
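Guinea pig lung membrane preparation; bound radioligand measured by filter scintillation after 1 h, loss of signal versus DMSO marking displacement. Compounds tested at 25 uM in duplicate, hits retested to max 50 uM.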

Assay [6] deals with human Serotonin, 5-Hydroxytryptamine Receptor 5A (5HT5A), HTR5A (gene 3361) (UniProt P47898). In words: NVS_GPCR_h5HT5A: NovaScreen (NVS) G Protein-Coupled Receptor Assay for human Serotonin, 5-Hydroxytryptamine Receptor 5A (5HT5A) (AID 2283251). Put shortly: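 Membranes from HEK293 cells, radioligand binding read by filtration and scintillation after 1 h. Single-concentration duplicate testing at 25 uM, then concentration-response for actives; positive-direction fitting relative to DMSO.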

Assay [7] deals with human Serotonin, 5-Hydroxytryptamine Receptor 7 (5HT7), HTR7 (gene 3363) (UniProt P34969). As to the kind of experiment: NVS_GPCR_h5HT7: NovaScreen (NVS) G Protein-Coupled Receptor Assay for human Serotonin, 5-Hydroxytryptamine Receptor 7 (5HT7) (AID 2283255).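 Also: hits reduce specific radioligand binding relative to DMSO.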 The gist of the method:
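Filter-bound radioactivity counted after 1 h, with loss of specific radioligand binding fitted against DMSO. Membrane protein came from CHO cells expressing human 5HT7. Chemicals were tested first at 25 uM in duplicate, then in concentration series if active.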

For assay [8], the target named is human Adenosine A2a Receptor (AdoRA2a), ADORA2A (gene 135) (UniProt P29274). In words: NVS_GPCR_hAdoRA2a: NovaScreen (NVS) G Protein-Coupled Receptor Assay for human Adenosine A2a Receptor (AdoRA2a) (AID 2283256). The gist of the method: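 HEK293-derived receptor preparation, radioligand displacement, 1.5 h, filtration + scintillation read. Loss of bound signal scored vs DMSO. Single-point 25 uM in duplicate first, then concentration-response for actives.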

In assay [9] the target is human Adrenergic, Beta 1 Receptor (Adrb1), ADRB1 (gene 153) (UniProt P08588). As to the kind of experiment: NVS_GPCR_hAdrb1: NovaScreen (NVS) G Protein-Coupled Receptor Assay for human Adrenergic, Beta 1 Receptor (Adrb1) (AID 2283258). The gist of the method: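 Membranes/protein extracted from human neuroepithelioma cells, radioligand competition binding read by filtration and scintillation 2 h post-dose. Single 25 uM duplicate screen, then concentration-response follow-up; DMSO as negative control.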

The target of assay [10] is human Adrenergic, Alpha 2c Receptor (Adra2C), ADRA2C (gene 152) (UniProt P18825). In words: NVS_GPCR_hAdra2C: NovaScreen (NVS) G Protein-Coupled Receptor Assay for human Adrenergic, Alpha 2c Receptor (Adra2C) (AID 2283259). The gist of the method:
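Screened first in duplicate at 25 uM, with actives then run as concentration series. Membranes from Sf9 cells were exposed for 1 h, and displacement of radioligand was counted after filtration, using DMSO as baseline.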

The target of assay [11] is human Dopamine Receptor D4.4 (DRD4.4), DRD4 (gene 1815) (UniProt P21917). As to the kind of experiment: NVS_GPCR_hDRD4.4: NovaScreen (NVS) G Protein-Coupled Receptor Assay for human Dopamine Receptor D4.4 (DRD4.4) (AID 2283264). Put shortly:
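Filter-binding assay with a tritiated or iodinated ligand, cell-free receptor prepared from CHO, 1 hour. Loss of bound radioactivity versus DMSO; single 25 uM duplicate screen, then concentration-response for actives.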

Assay [12] deals with human Serotonin, 5-Hydroxytryptamine Receptor 6 (5HT6), HTR6 (gene 3362) (UniProt P50406). As to the kind of experiment: NVS_GPCR_h5HT6: NovaScreen (NVS) G Protein-Coupled Receptor Assay for human Serotonin, 5-Hydroxytryptamine Receptor 6 (5HT6) (AID 2283253). The gist of the method:
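Filter scintillation counting of radioligand displacement from HEK293-expressed 5HT6, 1 hour post-dose, with loss of signal relative to DMSO. Single 25 uM duplicates first, with concentration series for confirmation.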

Assay [13] concerns the target human Adenosine A1 Receptor (AdoRA1), ADORA1 (gene 134) (UniProt P30542). In words: NVS_GPCR_hAdoRA1: NovaScreen (NVS) G Protein-Coupled Receptor Assay for human Adenosine A1 Receptor (AdoRA1) (AID 2283254). The gist of the method:
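Radioligand binding was run on human cortical membranes, cell-free, with filter-based scintillation counting 1 h after dosing. The primary screen was duplicate at 25 uM, followed by concentration series. Signal loss versus DMSO was fitted positive-direction.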

Assay [14] has as its target human Serotonin, 5-Hydroxytryptamine Receptor 2A (5HT2A), HTR2A (gene 3356) (UniProt P28223). As to the kind of experiment: NVS_GPCR_h5HT2A: NovaScreen (NVS) G Protein-Coupled Receptor Assay for human Serotonin, 5-Hydroxytryptamine Receptor 2A (5HT2A) (AID 2283249). The gist of the method:
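Radioligand displacement on human cortex tissue extract, counted by filtration and scintillation 1.5 h post-dosing. Initial single-concentration screen at 25 uM in duplicate, concentration series in follow-up; DMSO as baseline.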

Assay [15] concerns the target Beta-2 adrenergic receptor (Homo sapiens) (UniProt P07550). As to the kind of experiment: NVS_GPCR_hAdrb2: NovaScreen (NVS) G Protein-Coupled Receptor Assay for human Adrenergic, Beta 2 Receptor (Adrb2) (AID 2283261). Put shortly: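 Compounds screened in duplicate at 25 uM, then actives in concentration series. Human beta-2 receptor from CHO material, cell-free; radioligand displacement after 1 h measured by filtration and scintillation against DMSO baseline.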

The target in assay [16] is human Adrenergic, Beta 3 Receptor (Adrb3), ADRB3 (gene 155) (UniProt P13945). As to the kind of experiment: NVS_GPCR_hAdrb3: NovaScreen (NVS) G Protein-Coupled Receptor Assay for human Adrenergic, Beta 3 Receptor (Adrb3) (AID 2283262). The gist of the method:
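A cell-free filter binding assay read by scintillation counting, with displacement of a specific radioligand measured after 1 hour. The receptor source was SK-N-MC extracts (cells pretreated with isoproterenol and 8-bromo-cAMP). Compounds were first tested at 25 uM in duplicate and then in concentration series.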

Assay [17] addresses Type-1 angiotensin II receptor (Homo sapiens) (UniProt P30556). In words: NVS_GPCR_hAT1: NovaScreen (NVS) G Protein-Coupled Receptor Assay for human Angiotensin II receptor type 1 (AT1) (AID 2283263). The gist of the method: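 Hits from a 25 uM duplicate screen (threshold e.g. 30% inhibition) were run in concentration-response with 50 uM top concentration. Displacement of specific radioligand from KAN-TS membrane preparations measured after 3 h by filter scintillation, DMSO as baseline.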

The subject of assay [18] is rat Monoamine Oxidase, MAO-A, Central (MAOAC), gene 29253. As to the kind of experiment: NVS_ENZ_rMAOAC: NovaScreen (NVS) Enzymatic Assay for rat Monoamine Oxidase, MAO-A, Central (MAOAC) (AID 2283243).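 Also: potency refers to inhibition seen as signal drop below DMSO baseline.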 Put shortly:
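Lysate-based radiometric enzyme assay using rat brain tissue; 1.5 h treatment; 25 uM single-point duplicate screen, concentration-response follow-up; loss of signal versus DMSO.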

Molecules are shown by their SMILES. Results filed as inconclusive are left out. Calls of active or inactive are those of the source. The calls were made as follows: active = hit-call score of the fitted dose curve at least 0.9, where 1 is the maximum; inconclusive = response in the unintended direction; inactive = score below 0.9.

human Adrenergic, Beta 1 Receptor (Adrb1), ADRB1 (gene 153), sequence (P08588 whole entry, looked up): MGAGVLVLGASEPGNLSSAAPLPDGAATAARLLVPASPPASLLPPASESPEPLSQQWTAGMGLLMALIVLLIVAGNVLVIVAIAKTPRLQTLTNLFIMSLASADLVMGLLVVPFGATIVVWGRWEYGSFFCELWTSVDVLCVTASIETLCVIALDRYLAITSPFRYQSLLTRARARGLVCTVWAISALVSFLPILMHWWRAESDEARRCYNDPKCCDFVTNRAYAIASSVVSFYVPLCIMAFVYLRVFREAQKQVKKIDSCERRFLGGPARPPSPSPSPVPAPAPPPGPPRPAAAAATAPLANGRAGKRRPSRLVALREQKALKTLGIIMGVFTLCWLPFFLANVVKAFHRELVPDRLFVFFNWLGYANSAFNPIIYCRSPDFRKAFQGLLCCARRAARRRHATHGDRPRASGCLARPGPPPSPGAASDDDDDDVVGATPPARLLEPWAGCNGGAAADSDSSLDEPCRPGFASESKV
guinea pig Opioid, Kappa 1 Receptor (OpiateK), OPRK1 (gene 100135587), sequence (P41144 whole entry, looked up): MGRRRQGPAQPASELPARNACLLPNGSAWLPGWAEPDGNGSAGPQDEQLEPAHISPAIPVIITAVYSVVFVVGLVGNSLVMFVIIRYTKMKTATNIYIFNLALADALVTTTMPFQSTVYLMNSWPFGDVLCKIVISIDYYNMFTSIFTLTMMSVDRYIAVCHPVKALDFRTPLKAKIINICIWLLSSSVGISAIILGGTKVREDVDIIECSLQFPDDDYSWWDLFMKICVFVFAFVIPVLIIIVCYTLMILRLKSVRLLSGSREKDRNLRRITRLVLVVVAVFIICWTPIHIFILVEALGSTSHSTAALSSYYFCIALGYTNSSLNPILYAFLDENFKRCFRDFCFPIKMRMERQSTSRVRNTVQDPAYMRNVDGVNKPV
human Adenosine A2a Receptor (AdoRA2a), ADORA2A (gene 135), sequence (P29274 whole entry, looked up): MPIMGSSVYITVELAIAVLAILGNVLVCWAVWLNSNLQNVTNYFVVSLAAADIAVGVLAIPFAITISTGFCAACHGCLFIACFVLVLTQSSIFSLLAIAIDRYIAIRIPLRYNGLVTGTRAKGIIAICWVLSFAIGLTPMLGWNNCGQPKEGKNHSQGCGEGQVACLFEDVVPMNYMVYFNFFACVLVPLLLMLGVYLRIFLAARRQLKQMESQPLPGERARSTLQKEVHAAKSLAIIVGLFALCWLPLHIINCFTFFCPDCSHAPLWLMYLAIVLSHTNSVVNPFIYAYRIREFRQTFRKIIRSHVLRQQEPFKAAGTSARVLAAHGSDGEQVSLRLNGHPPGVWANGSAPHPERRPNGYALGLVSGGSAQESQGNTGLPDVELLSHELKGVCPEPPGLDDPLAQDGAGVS
Adenosine receptor A1 (Bos taurus), sequence (P28190 whole entry, looked up): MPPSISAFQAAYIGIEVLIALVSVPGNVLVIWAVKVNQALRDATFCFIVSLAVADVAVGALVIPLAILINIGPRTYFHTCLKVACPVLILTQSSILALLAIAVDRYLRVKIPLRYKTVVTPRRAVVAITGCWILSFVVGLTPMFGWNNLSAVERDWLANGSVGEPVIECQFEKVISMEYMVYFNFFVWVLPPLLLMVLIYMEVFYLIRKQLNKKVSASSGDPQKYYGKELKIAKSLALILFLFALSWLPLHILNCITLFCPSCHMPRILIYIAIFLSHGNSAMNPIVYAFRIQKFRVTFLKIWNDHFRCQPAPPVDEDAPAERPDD
human Adrenergic, Alpha 2c Receptor (Adra2C), ADRA2C (gene 152), sequence (P18825 whole entry, looked up): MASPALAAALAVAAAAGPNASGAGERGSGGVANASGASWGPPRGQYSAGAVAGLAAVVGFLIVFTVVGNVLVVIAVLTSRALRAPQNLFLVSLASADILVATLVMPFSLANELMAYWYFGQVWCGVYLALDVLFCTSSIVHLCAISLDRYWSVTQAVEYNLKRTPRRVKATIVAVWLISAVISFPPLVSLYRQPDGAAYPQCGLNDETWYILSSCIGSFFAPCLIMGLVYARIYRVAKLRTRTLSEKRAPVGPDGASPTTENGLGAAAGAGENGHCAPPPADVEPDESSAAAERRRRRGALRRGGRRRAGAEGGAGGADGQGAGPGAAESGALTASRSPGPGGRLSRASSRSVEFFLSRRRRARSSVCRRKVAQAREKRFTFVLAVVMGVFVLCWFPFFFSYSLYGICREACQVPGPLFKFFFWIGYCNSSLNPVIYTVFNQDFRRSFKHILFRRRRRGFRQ
human Adenosine A1 Receptor (AdoRA1), ADORA1 (gene 134), sequence (P30542 whole entry, looked up): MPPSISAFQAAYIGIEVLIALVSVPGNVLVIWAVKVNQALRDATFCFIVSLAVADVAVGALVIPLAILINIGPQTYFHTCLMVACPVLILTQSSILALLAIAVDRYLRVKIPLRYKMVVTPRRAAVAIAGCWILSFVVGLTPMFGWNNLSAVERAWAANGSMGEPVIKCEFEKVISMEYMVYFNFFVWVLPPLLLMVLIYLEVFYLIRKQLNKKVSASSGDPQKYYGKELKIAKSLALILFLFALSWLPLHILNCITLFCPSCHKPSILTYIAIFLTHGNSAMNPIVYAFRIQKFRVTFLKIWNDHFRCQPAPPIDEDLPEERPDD
human Serotonin, 5-Hydroxytryptamine Receptor 7 (5HT7), HTR7 (gene 3363), sequence (P34969 whole entry, looked up): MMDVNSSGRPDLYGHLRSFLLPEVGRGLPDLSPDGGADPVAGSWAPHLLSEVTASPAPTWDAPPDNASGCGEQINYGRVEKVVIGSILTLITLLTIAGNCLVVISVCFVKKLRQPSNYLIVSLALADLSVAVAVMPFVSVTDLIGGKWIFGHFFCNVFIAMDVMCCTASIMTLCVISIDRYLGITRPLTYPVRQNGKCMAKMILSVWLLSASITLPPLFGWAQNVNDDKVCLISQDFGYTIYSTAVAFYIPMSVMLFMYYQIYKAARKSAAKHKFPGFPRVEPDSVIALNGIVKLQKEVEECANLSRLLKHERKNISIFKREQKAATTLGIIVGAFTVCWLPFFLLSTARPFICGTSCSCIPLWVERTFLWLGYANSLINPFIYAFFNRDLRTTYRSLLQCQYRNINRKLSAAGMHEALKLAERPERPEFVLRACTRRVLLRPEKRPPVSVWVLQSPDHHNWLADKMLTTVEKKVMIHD
human Serotonin, 5-Hydroxytryptamine Receptor 5A (5HT5A), HTR5A (gene 3361), sequence (P47898 whole entry, looked up): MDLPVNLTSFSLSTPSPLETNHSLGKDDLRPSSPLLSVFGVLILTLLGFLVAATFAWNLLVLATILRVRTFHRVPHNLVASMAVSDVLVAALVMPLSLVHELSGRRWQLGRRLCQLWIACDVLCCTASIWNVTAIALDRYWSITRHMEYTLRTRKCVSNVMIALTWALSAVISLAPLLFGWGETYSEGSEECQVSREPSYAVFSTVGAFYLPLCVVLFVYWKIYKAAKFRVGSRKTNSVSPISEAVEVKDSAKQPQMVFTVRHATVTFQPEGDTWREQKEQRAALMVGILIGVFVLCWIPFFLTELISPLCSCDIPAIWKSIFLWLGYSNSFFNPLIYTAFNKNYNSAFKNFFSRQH
human Dopamine Receptor D4.4 (DRD4.4), DRD4 (gene 1815), sequence (P21917 whole entry, looked up): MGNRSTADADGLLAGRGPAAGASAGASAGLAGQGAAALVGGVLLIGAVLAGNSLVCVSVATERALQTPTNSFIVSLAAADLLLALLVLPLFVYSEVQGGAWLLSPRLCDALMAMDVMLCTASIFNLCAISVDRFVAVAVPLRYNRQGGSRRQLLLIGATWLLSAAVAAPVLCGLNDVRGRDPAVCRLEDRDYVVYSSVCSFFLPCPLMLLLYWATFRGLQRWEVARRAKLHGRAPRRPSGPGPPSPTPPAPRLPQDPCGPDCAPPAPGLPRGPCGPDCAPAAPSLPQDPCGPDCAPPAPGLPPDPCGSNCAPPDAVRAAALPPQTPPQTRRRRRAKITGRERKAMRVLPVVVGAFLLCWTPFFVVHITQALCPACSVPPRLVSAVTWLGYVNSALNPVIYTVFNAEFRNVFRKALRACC
human Serotonin, 5-Hydroxytryptamine Receptor 6 (5HT6), HTR6 (gene 3362), sequence (P50406 whole entry, looked up): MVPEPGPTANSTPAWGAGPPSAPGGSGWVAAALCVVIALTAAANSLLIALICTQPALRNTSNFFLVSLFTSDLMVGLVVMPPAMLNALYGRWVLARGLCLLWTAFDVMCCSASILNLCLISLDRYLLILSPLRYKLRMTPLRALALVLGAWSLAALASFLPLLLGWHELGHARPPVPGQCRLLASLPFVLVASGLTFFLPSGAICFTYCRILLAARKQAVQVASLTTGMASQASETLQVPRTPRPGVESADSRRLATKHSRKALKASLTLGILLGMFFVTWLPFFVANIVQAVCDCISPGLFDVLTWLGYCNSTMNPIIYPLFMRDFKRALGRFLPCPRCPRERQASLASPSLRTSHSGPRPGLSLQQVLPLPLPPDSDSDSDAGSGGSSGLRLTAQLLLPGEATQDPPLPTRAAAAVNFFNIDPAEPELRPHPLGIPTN
human Adrenergic, Beta 3 Receptor (Adrb3), ADRB3 (gene 155), sequence (P13945 whole entry, looked up): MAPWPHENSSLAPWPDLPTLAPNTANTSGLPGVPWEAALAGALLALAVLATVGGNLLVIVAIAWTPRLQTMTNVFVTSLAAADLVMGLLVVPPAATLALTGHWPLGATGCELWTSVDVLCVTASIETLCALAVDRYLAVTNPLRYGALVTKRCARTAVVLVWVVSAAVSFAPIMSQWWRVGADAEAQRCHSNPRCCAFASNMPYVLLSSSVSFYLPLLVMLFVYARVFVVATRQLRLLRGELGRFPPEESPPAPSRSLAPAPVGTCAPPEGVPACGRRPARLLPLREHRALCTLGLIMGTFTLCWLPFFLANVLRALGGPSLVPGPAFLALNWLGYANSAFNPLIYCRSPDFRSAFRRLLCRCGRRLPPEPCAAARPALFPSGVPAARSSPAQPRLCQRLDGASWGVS
Type-1 angiotensin II receptor (Homo sapiens), sequence (P30556 whole entry, looked up): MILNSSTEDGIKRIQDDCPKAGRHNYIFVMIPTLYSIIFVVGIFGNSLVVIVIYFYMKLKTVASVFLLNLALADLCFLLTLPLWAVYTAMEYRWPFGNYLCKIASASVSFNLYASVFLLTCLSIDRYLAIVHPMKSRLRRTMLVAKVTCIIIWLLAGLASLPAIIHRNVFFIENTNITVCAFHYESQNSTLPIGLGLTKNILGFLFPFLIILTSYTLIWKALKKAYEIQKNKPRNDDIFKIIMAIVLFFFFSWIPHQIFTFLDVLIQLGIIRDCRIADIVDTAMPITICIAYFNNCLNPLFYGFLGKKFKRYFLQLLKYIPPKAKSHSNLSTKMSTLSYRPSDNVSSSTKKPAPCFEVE

Regarding `O=C(N[C@H]1CN2CCC1CC2)c1cc2ccoc2cn1`, the compound was classed as inactive in [1] and in assay [2].

For the compound `O=S(=O)(O)C(F)(F)C(F)(F)C(F)(F)C(F)(F)F`, the AC50 in assay [3] was 12.2 µM (active).

On to `O=C(O)C(F)(F)C(F)(F)C(F)(F)C(F)(F)C(F)(F)C(F)(F)C(F)(F)C(F)(F)C(F)(F)F`, for which the call in assay [4] and in assay [5] was inactive. For the same compound, the concentration at half-maximal activity (AC50) in [3] was 11.6 µM (active); in assay [6], 20.7 µM (active); in assay [7] it was 16.4 µM (active); in assay [8] it was 7.6 µM (active); in assay [9], 21.3 µM (active); in assay [10] it was 10.9 µM (active). For the same compound, the concentration at half-maximal activity (AC50) in assay [11] was 25 µM (active).

As to `CC(C)(c1ccccc1)c1ccc(O)cc1`, the AC50 in assay [3] was 7.09 µM (active); in assay [6], 25 µM (active); in assay [12], 4.96 µM (active); in assay [13], 9.28 µM (active); in assay [10], 9.37 µM (active).

On to `Oc1ccc(C(c2ccc(O)cc2)(C(F)(F)F)C(F)(F)F)cc1`, for which the concentration at half-maximal activity (AC50) was 0.436 µM (active) in assay [3]; 10.4 µM (active) in assay [14]; 13.6 µM (active) in assay [1]; 8.39 µM (active) in assay [6]; 14 µM (active) in assay [2]; 0.352 µM (active) in assay [12]. The AC50 in assay [13] was 16.6 µM (active); in assay [7] it was 5.73 µM (active); in assay [8] it was 25 µM (active); in [9], 19.3 µM (active); in assay [10], 10.7 µM (active); in [15], 25 µM (active). The concentration at half-maximal activity (AC50) in assay [11] was 14.1 µM (active). Moreover, the compound was called inactive in assay [16] and in assay [17].

Consider `Cc1cc(O)ccc1Cl`, for which, in assay [18], the half-maximal activity concentration (AC50) is 18.5 µM (active).

Take `NS(=O)(=O)C(F)(F)C(F)(F)C(F)(F)C(F)(F)C(F)(F)C(F)(F)C(F)(F)C(F)(F)F`: in [4], the AC50 was 13.1 µM (active).

As for `CCNc1nc(NC(C)C)nc(SC)n1`, the AC50 in assay [4] was 13.4 µM (active); in assay [13], 13.7 µM (active); in assay [8] it was 10 µM (active).

On to `Nc1ccc(-c2ccc(N)cc2)cc1`, for which, in assay [18], the half-maximal activity concentration (AC50) was 16.6 µM (active).

Consider `c1cc2ccc3cccc4ccc(c1)c2c34`, for which the compound was classed as inactive in assay [16].

For `CCCCCCCCOC(=O)c1ccccc1C(=O)OCCCCCCCC`, the outcome in assay [9] was inactive.

Consider `Cc1cc2c3c(c1)C(c1ccccc1)=N[C@@H](NC(=O)c1ccncc1)C(=O)N3CC2`, for which the compound was called inactive in assay [13]. Further, the AC50 in [7] was 25 µM (active).

Turning to `CC1=C2C[C@H]3[C@@H](CC=C4C[C@@H](O)CC[C@@]43C)[C@@H]2CC[C@]12O[C@@H]1C[C@H](C)CN[C@H]1[C@H]2C`, the AC50 in [2] is 1.33 µM (active).

Consider `CCCN(CCC)N=O`, for which, in assay [9], the result was inactive.

A word on the AC50: it is the concentration giving half of the maximal activity seen.
